DUSP3 inh: inhibitors of human VHR1 phosphatase (DUSP3) | P51452 | recombinant VHR phosphatase, colorimetric substrate read-out | inhibition, % at 20 µM | actives 0.7% (n = 50,000); in the data active means inhibition above about 60%
Target sequence (P51452 whole entry, looked up): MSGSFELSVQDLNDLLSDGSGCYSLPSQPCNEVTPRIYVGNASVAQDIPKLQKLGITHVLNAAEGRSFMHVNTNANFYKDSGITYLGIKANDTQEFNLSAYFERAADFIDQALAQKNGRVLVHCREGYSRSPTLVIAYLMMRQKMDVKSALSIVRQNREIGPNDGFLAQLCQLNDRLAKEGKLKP
Of the large screens only hits and unclear results are named; the others gave an inactive call. Shown is part of a subset that was picked to be rich in hits.

Cc1ccc2c(c1)NC(c1ccc(F)cc1)C1=C(CC(c3ccccc3)CC1=O)N2 (stereo not given)	none
Cc1ccc(-c2nc3cc(Cl)ccc3o2)cc1NC(=O)c1ccc2c(c1)OCCO2	none
O=C(O)c1cccc(-c2ccc(/C=N/Nc3ccc([N+](=O)[O-])cn3)o2)c1	DUSP3 inh 90
Cc1cc(Cl)ccc1OCC(=O)NNC(=O)c1cccnc1	none
COc1ccc(Br)cc1C(=O)Nc1ccc(OC(F)(F)F)cc1	none
COc1ccc(-c2csc(Nc3ccccc3)n2)cc1	none
COc1cccc(/C=C2/N=C(c3ccc(NC(C)=O)cc3)OC2=O)c1	none
COc1cc(C=C2C(=O)N(C)C(=O)N(C)C2=O)ccc1OC(C)c1ccccc1 (stereo not given)	none
CCOC(=O)C1=C(c2ccccc2)N=c2s/c(=C\c3cccnc3)c(=O)n2C1c1ccc2c(c1)OCO2 (stereo not given)	none
C=CCN1C(=O)NC(=O)/C(=C\c2ccc(OCc3ccc(Cl)cc3)c(OC)c2)C1=O	none
Brc1ccc(OCCOc2cccc(/C=N/n3cnnc3)c2)cc1	none
CCOc1ccccc1NC(=O)C1C2CCC3C(CCC21)C3(Cl)Cl (stereo not given)	DUSP3 inh 119
O=c1[nH]c(=O)n(-c2ccccc2Cl)c(O)c1C=C1C=CC=N1	none
O=C1C(=Cc2ccc(I)o2)C(=O)c2ccccc21	none
O=C(O)c1cc(-c2ccc(/C=N/Nc3ccc([N+](=O)[O-])cn3)o2)ccc1Cl	none
O=C(NCc1cccnc1)c1ccc(C#Cc2ccccc2)cc1	none
CCc1c(C)sc(NC(=O)c2ccc(OC)c(OC)c2)c1C(=O)OC	none
CC(=O)Nc1nonc1-c1nc2ccccc2n1Cc1ccc(C(C)(C)C)cc1	none
O=C1C(=O)c2ccccc2C(Cl)=C1Cl	none
Cc1ccc2c(c1)NC(c1ccc3c(c1)OCO3)C1=C(CC(c3ccccc3)CC1=O)N2 (stereo not given)	DUSP3 inh 118
O=C(NC(Cc1ccccc1)C(=O)Nc1ccccc1)OCc1ccccc1 (stereo not given)	none
CCOc1cc(/C=C/c2[nH]c(=O)[nH]c(=O)c2[N+](=O)[O-])ccc1O	none
O=C(CSc1ncccn1)NN=C1CCCC1	none
CCOc1cccc(N2C(=O)/C(=C/c3ccc(N(CC)CC)cc3OC)C(=O)NC2=S)c1	none
COc1cc(C(=O)Nc2c(C)cc(Br)cc2C)cc(OC)c1OC	none
O=C1/C(=C\c2ccc(-c3ccc([N+](=O)[O-])cc3)o2)SC(=S)N1c1ccc(O)cc1	none
O=C(c1ccc(F)cc1)N1CCN(Cc2ccc(F)cc2)CC1	none
N/C(=N\OC(=O)c1ccccc1F)c1ccc([N+](=O)[O-])cc1	none

Screening results (PubChem BioAssay)
